{"source": "paper PMC6212790", "about": "“How bacterial xenogeneic silencer rok distinguishes foreign from self DNA in its resident genome”", "note": "Whole data set: some 33,000 sequences, median “e-score” near -0.038, cut for the highest 2% near 0.33. The sample as a whole holds a higher share of the highest values than the screen did."}
{"target": "T1, GST-Rok-C97-191 (Bacillus subtilis subsp. subtilis str. …, UniProt O34857 97-191)", "T1 sequence": "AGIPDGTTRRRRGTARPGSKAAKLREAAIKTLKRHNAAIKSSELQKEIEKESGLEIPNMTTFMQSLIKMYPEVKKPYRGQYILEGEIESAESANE", "assay": "protein binding microarray; Rok is a gene silencer of Bacillus subtilis; high values mean tight binding", "conditions": "protein: recombinant; tags: GST (pTH5325, pDEST15-Magic modified); dsDNA, one strand shown", "summary_of_the_method": "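Each has a 25-mer constant primer and a 35-mer variable part from a de Bruijn sequence of order 10, covering every non-palindromic 8-mer at least 32 times (palindromic 16). Preference for each 8-mer is given as a rank-based, unitless enrichment score (E-score). Its range runs from 0.5 (most favored) to −0.5 (most disfavored).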", "units": {"binding signal": "E-score"}}
{"sequence": "CACGAAGC", "binding signal": -0.104}
{"sequence": "ACAGGCGG", "binding signal": -0.187}
{"sequence": "TACTACCA", "binding signal": 0.404}
{"sequence": "AACTAGCC", "binding signal": 0.107}
{"sequence": "AAAGTACG", "binding signal": 0.192}
{"sequence": "CCGATATC", "binding signal": 0.0718}
{"sequence": "AATTTACA", "binding signal": 0.331}
{"sequence": "CCTTATTA", "binding signal": 0.0213}
{"sequence": "ATTCGCCC", "binding signal": -0.192}
{"sequence": "ACTGCACC", "binding signal": 0.128}
{"sequence": "TAATTCCA", "binding signal": 0.207}
{"sequence": "TTAATTAA", "binding signal": 0.346}
{"sequence": "AAGACCAA", "binding signal": -0.0146}
{"sequence": "GAAGAAAC", "binding signal": 0.108}
{"sequence": "TAAACGCA", "binding signal": -0.0161}
{"sequence": "GTTTTGCA", "binding signal": 0.0567}
{"sequence": "ACTATCTC", "binding signal": 0.263}
{"sequence": "CATTTGCA", "binding signal": 0.157}
{"sequence": "GAGGTATA", "binding signal": 0.243}
{"sequence": "CATGTAAA", "binding signal": 0.25}
{"sequence": "ATGGTATC", "binding signal": 0.0289}
{"sequence": "ACGACTTA", "binding signal": 0.051}
{"sequence": "ACATATAT", "binding signal": 0.4}
{"sequence": "GAGAGTGC", "binding signal": -0.103}
{"sequence": "ATAAACTC", "binding signal": 0.173}
{"sequence": "ATATACTG", "binding signal": 0.365}
{"sequence": "CTTTGCTC", "binding signal": -0.124}
{"sequence": "ACAGCAAG", "binding signal": -0.0495}
{"sequence": "TAGATAAA", "binding signal": 0.292}
{"sequence": "ATGATCCA", "binding signal": 0.0416}
{"sequence": "AATCTATG", "binding signal": 0.135}
{"sequence": "CGTAGTAA", "binding signal": 0.205}
{"sequence": "ATAAATAT", "binding signal": 0.369}
{"sequence": "CATATAGA", "binding signal": 0.144}
{"sequence": "CATGGTAG", "binding signal": 0.188}
{"sequence": "CTAGTTCC", "binding signal": 0.262}
{"sequence": "CGAAGCTA", "binding signal": 0.0414}
{"sequence": "AATAGATC", "binding signal": 0.161}
{"sequence": "ATAATTAG", "binding signal": 0.354}
{"sequence": "TATATATA", "binding signal": 0.454}
{"sequence": "ACTACATC", "binding signal": 0.334}
{"sequence": "GACCTAGC", "binding signal": -0.0362}
{"sequence": "ACTAGTCG", "binding signal": 0.181}
{"sequence": "ATCTACAG", "binding signal": 0.309}
{"sequence": "AACGGACC", "binding signal": -0.186}
{"sequence": "AAGTAAAT", "binding signal": 0.359}
{"sequence": "GTCAATTA", "binding signal": 0.163}
{"sequence": "CATATCTA", "binding signal": 0.34}
{"sequence": "ACCAACAT", "binding signal": 0.157}
{"sequence": "AGTACTAG", "binding signal": 0.334}
{"sequence": "CAAAGAAC", "binding signal": 0.232}
{"sequence": "CAAGTATA", "binding signal": 0.251}
{"sequence": "CAATATTA", "binding signal": 0.204}
{"sequence": "CCAAACCA", "binding signal": -0.102}
{"sequence": "CTGGTAGC", "binding signal": -0.00597}
{"sequence": "CTACTAAA", "binding signal": 0.379}
{"sequence": "ATTATTAG", "binding signal": 0.325}
{"sequence": "GTAATTAA", "binding signal": 0.213}
{"sequence": "AGGAGACG", "binding signal": -0.19}
{"sequence": "CTGTAATA", "binding signal": 0.334}
{"sequence": "CGTTTCGA", "binding signal": -0.111}
{"sequence": "GTTAGAAC", "binding signal": 0.125}
{"sequence": "GGAAGTCA", "binding signal": -0.092}
{"sequence": "CAGGAATG", "binding signal": -0.083}
{"sequence": "TAAAACAA", "binding signal": 0.0349}
{"sequence": "AATAGAAT", "binding signal": 0.318}
{"sequence": "AACTACGT", "binding signal": 0.338}
{"sequence": "AGAGCCAA", "binding signal": -0.0861}
{"sequence": "GGGACAAA", "binding signal": -0.132}
{"sequence": "ATAACTAT", "binding signal": 0.383}
{"sequence": "GAAGTATA", "binding signal": 0.164}
{"sequence": "ACCCACGT", "binding signal": -0.188}
{"sequence": "CGCCAGCG", "binding signal": -0.123}
{"sequence": "CAGTAGTC", "binding signal": -0.151}
{"sequence": "CGACCACA", "binding signal": -0.0849}
{"sequence": "CTCGCTCA", "binding signal": -0.0517}
{"sequence": "CGGCACTC", "binding signal": -0.0669}
{"sequence": "ACCTATTC", "binding signal": 0.0409}
{"sequence": "GCTGTTTA", "binding signal": 0.0646}
{"sequence": "ACTATAGC", "binding signal": 0.207}
{"sequence": "ATGCCCTA", "binding signal": -0.00598}
{"sequence": "GTAGTGTA", "binding signal": 0.118}
{"sequence": "AGCGCCGG", "binding signal": -0.146}
{"sequence": "ACATAGAT", "binding signal": 0.33}
{"sequence": "GAGTGTAA", "binding signal": 0.0764}
{"sequence": "CTATTTAC", "binding signal": 0.349}
{"sequence": "CTTATTCA", "binding signal": 0.048}
{"sequence": "TAACCGTA", "binding signal": 0.169}
{"sequence": "TTGCCAAA", "binding signal": 0.142}
{"sequence": "ATGTACAA", "binding signal": 0.317}
{"sequence": "ATTTGTAA", "binding signal": 0.203}
{"sequence": "ACATTTAC", "binding signal": 0.315}
{"sequence": "ACTAACAC", "binding signal": 0.0585}
{"sequence": "ATATATTC", "binding signal": 0.374}
{"sequence": "GGTCCGAC", "binding signal": -0.143}
{"sequence": "GAATGGTA", "binding signal": 0.39}
{"sequence": "CCATCGGG", "binding signal": -0.172}
{"sequence": "ATGTAAAG", "binding signal": 0.164}
{"sequence": "AAGATACA", "binding signal": 0.151}
{"sequence": "ATCCAGCG", "binding signal": -0.106}
{"sequence": "CATAGATA", "binding signal": 0.297}
{"sequence": "AAGATATC", "binding signal": 0.2}
{"sequence": "CACGTAGA", "binding signal": -0.0653}
{"sequence": "AAGTGACT", "binding signal": -0.0548}
{"sequence": "CACAAATA", "binding signal": 0.243}
{"sequence": "CTACCATA", "binding signal": 0.324}
{"sequence": "AGAAACTA", "binding signal": 0.377}
{"sequence": "GGCTTCTA", "binding signal": 0.11}
{"sequence": "ATAACTAG", "binding signal": 0.232}
{"sequence": "CACTACGA", "binding signal": 0.123}
{"sequence": "CCAACTGA", "binding signal": -0.0233}
{"sequence": "GTACCTAC", "binding signal": 0.349}
{"sequence": "ATACCATC", "binding signal": 0.0328}
{"sequence": "GTGGTAGA", "binding signal": 0.433}
{"sequence": "TACTAGCA", "binding signal": 0.256}
{"sequence": "AAGAAATA", "binding signal": 0.145}
{"sequence": "ATACAGTA", "binding signal": 0.385}
{"sequence": "CTAAGATA", "binding signal": 0.213}
{"sequence": "GCATATAC", "binding signal": 0.18}
{"sequence": "CGAAGGAG", "binding signal": -0.0169}
{"sequence": "GGCGACAC", "binding signal": -0.0519}
{"sequence": "GATCCGAC", "binding signal": -0.0267}
{"sequence": "GATATGTA", "binding signal": 0.303}
{"sequence": "GATAGTTA", "binding signal": 0.373}
{"sequence": "CCGGACAA", "binding signal": -0.145}
{"sequence": "AGAATCTA", "binding signal": 0.322}
{"sequence": "TGATATAA", "binding signal": 0.309}
{"sequence": "AATTACTC", "binding signal": 0.255}
{"sequence": "ACTAGAAC", "binding signal": 0.255}
{"sequence": "CCACATAC", "binding signal": 0.16}
{"sequence": "CCAGTACA", "binding signal": 0.0219}
{"sequence": "CAAGAACC", "binding signal": -0.0441}
{"sequence": "TGATAGAA", "binding signal": 0.385}
{"sequence": "AATATATC", "binding signal": 0.424}
{"sequence": "CATAGACA", "binding signal": -0.0183}
{"sequence": "AGTTCTAA", "binding signal": 0.142}
{"sequence": "CAAACTTA", "binding signal": 0.101}
{"sequence": "GCTACCAC", "binding signal": 0.0411}
{"sequence": "CTGTAGAA", "binding signal": 0.258}
{"sequence": "CTGGTAGA", "binding signal": 0.324}
{"sequence": "AGATAGAG", "binding signal": 0.128}
{"sequence": "GAAAGCTC", "binding signal": -0.157}
{"sequence": "CGAAGTCC", "binding signal": -0.0993}
{"sequence": "GTTTCTAA", "binding signal": -0.0431}
{"sequence": "CCCTAGCG", "binding signal": -0.135}
{"sequence": "ATATAGAT", "binding signal": 0.399}
{"sequence": "ACTACCAA", "binding signal": 0.257}
{"sequence": "CTCGACGA", "binding signal": -0.162}
{"sequence": "CTAGCAAC", "binding signal": 0.222}
{"sequence": "GGTAAAAA", "binding signal": 0.379}
{"sequence": "GTTGAAAA", "binding signal": -0.013}
{"sequence": "AATACAGG", "binding signal": -0.0587}
{"sequence": "AACTAGTT", "binding signal": 0.439}
{"sequence": "ATAATCTA", "binding signal": 0.289}
{"sequence": "ACTGCGCG", "binding signal": -0.0406}
{"sequence": "CATTCATA", "binding signal": 0.181}
{"sequence": "ACCTAACT", "binding signal": 0.128}
{"sequence": "AACTCTCT", "binding signal": 0.0603}
{"sequence": "GTCCCTGA", "binding signal": -0.188}
{"sequence": "CACAGAGG", "binding signal": -0.0801}
{"sequence": "AGTAGAAT", "binding signal": 0.422}
{"sequence": "AATTCCTA", "binding signal": 0.155}
{"sequence": "ACTTCCGG", "binding signal": -0.139}
{"sequence": "AGTATACA", "binding signal": 0.178}
{"sequence": "CTAAATAC", "binding signal": 0.287}
{"sequence": "GTCGTAAC", "binding signal": 0.0491}
{"sequence": "AGTAACTA", "binding signal": 0.436}
{"sequence": "AGAAGAAA", "binding signal": 0.00841}
{"sequence": "TACATATA", "binding signal": 0.349}
{"sequence": "CGTCCACC", "binding signal": -0.198}
{"sequence": "TACAGGAA", "binding signal": 0.0535}
{"sequence": "ACATCCGA", "binding signal": -0.00901}
